In PubChem BioAssay AID1422 (Emory University Molecular Libraries Screening Center, 2008):
About 1,300 (0.5%) of roughly 260,000 compounds were called active. The sample as a whole holds a higher share of actives than the screen did. Values without a mark were called inactive.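 The calls were made as follows: active = percent inhibition above 40 after rounding to a whole number; inactive = the rest.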

molecular target: Prostaglandin E2 receptor EP2 subtype (Homo sapiens) (UniProt P43116); assay: human EP2 receptor antagonists, primary screen, TR-FRET cAMP, C6 glioma cells (AID 1422); details: C6 glioma cells expressing human EP2, cAMP TR-FRET; at 25 µM; active compounds read high; cells stimulated with saturating PGE2;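 also: rat C6 glioma host cells with rolipram phosphodiesterase inhibitor present; the protocol text gives 20 µM as final concentration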
Sequence (P43116 whole entry, looked up): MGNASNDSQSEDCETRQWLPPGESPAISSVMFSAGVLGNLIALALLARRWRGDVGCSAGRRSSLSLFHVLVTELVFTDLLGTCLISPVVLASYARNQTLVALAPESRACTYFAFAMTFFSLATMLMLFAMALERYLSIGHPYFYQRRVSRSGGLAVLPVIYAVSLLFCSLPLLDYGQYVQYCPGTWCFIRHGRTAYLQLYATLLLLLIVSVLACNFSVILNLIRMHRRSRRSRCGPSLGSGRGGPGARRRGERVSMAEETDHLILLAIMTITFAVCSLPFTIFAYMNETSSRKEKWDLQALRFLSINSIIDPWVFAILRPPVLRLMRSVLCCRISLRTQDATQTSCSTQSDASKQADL

SMILES | inhibition
COc1ccc(Cc2nnc(NC(=O)Cc3ccc(Cl)cc3)s2)cc1OC | 9.47%
COc1ccccc1CSc1ncc(-c2ccc([N+](=O)[O-])cc2)[nH]1 | 85.8% (active)
CCc1nnc(NC(=O)CSc2nnnn2-c2ccc(F)cc2)s1 | 7.48%
COc1ccc2cc(C#N)c(SCC(=O)Nc3ccccc3Br)nc2c1 | 27%
COc1cc(NC(=O)CSc2nnc3c(n2)[nH]c2ccccc23)cc(OC)c1 | 9.57%
CC1=CC(C)(C)N(C(=O)CSc2nnc(-c3ccccc3)o2)c2ccc(C)cc21 | 45.4% (active)
Cc1[nH]c2ccc(-c3nnc(SCCC#N)n3C)cc2c1C | 10.1%
Cc1nn(CCC(=O)NC2(c3ccccc3)CCCC2)c(C)c1C | 7.61%
CC1=NN(Cc2ccccc2)C(=O)/C1=C/c1ccc(N(C)C)cc1 | 18.2%
CCOC(=O)N1CCN(C(=O)COc2ccc(Cl)cc2C)CC1 | 12.7%
Cc1ncc([N+](=O)[O-])n1Cc1nnc(N)s1 | 11.5%
O=C(O)[C@@H]1CS[C@]2(CCCN(Cc3ccccc3)C2)N1 | 46.7% (active)
CC1CCc2c(sc3ncnc(SCc4cc(=O)[nH]c5ccccc45)c23)C1 (stereo not given) | 13.1%
COc1cc(/C=N/Nc2nc3ccccc3s2)ccc1O | 16.7%
CCOC(=O)c1c(-c2ccc(C)cc2C)csc1NC(=O)CSc1nnnn1C | 44.2% (active)
CN1CCN(C(c2ccc(Cl)cc2)c2nnnn2Cc2ccco2)CC1 (stereo not given) | 13.3%
COc1ccccc1NC(=S)N(Cc1cc2cccc(C)c2[nH]c1=O)CC1CCCO1 (stereo not given) | 15.9%
COc1ccc(-n2nnnc2SCC(=O)Nc2ccc(N(C)C)cc2)cc1 | 8.77%
COc1ccccc1CSc1nc2ccccc2[nH]1 | -5.57%
COc1ccc2nc(Nc3nc(-c4cc5ccccc5oc4=O)cs3)sc2c1 | 6.47%
